The supplement of paper PMC11624193, “Coupling cellular drug-target engagement to downstream pharmacology with CeTEAM” (Nature Communications, 2024)
Where a name gives a salt, the structure may show the parent alone. Values without a mark were called inactive.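 How the source made its calls: active = log2 fold change beyond 2 SD from the library mean after excluding viability outliers; inactive = within 2 SD.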

Each molecule was assayed against PARP1 L713F-nLuc biosensor (HCT116) (UniProt P09874) (assay: PARP1 L713F-nLuc/akaLuc ratio relative to DMSO control (biosensor stabilization) (fold change); higher = more PARP1 biosensor stabilization (target engagement / stabilizer), active = hit call of the paper). Details: stock concentration (mM; final µM = stock mM x 1): 10; 24 h.
Sequence of PARP1 L713F-nLuc biosensor (HCT116) (P09874 whole entry L713F, looked up): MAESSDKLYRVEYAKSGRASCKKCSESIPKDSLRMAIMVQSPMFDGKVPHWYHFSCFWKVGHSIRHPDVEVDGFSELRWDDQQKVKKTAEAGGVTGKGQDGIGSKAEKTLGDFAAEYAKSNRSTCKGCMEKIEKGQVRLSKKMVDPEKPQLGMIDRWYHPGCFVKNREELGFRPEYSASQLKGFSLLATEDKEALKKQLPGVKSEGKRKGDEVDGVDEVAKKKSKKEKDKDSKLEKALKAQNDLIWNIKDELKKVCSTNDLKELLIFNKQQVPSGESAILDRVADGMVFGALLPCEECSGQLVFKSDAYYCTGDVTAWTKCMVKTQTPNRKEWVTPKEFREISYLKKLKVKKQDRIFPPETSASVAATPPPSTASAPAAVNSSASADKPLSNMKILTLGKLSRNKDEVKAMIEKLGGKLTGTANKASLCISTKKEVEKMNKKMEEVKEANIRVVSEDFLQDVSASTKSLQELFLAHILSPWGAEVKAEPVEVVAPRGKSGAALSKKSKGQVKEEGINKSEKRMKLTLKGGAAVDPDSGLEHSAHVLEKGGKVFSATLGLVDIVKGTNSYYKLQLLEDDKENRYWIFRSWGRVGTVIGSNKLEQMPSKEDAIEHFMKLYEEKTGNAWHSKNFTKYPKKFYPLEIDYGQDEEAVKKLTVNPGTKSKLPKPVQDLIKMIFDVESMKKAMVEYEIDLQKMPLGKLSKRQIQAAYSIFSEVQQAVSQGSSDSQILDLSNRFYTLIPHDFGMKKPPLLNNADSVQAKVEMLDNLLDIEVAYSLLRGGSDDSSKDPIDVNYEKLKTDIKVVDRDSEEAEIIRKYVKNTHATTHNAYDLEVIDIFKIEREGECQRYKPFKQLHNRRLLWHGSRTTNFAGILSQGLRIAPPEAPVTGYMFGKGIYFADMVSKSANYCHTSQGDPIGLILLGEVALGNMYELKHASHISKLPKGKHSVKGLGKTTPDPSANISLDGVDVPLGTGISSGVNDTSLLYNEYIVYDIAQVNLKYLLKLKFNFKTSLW

Row | Compound | PARP1 L713F-nLuc/akaLuc ratio
1 | CCc1cc2c(cc1N1CCC(N3CCOCC3)CC1)C(C)(C)c1[nH]c3cc(C#N)ccc3c1C2=O | 2.06
2 | Cc1cnc(Nc2ccc(OCCN3CCCC3)cc2)nc1Nc1cccc(S(=O)(=O)NC(C)(C)C)c1 | 0.333 (active)
3 | COc1ccc2cc3[n+](cc2c1OC)CCc1cc(O)c(O)cc1-3 [Demethyleneberberine] | 1.47
4 | Cc1cc(Nc2nc(CC3(C(=O)O)CCN(C(=O)c4cccc(Cl)c4Cl)CC3)ccc2F)n[nH]1 | 1.6
5 | CCCCCCCCCCCCCC(=S)NCCCC[C@H](NC(=O)OCc1ccccc1)C(=O)Nc1ccccc1 [Thiomyristoyl] | 1.08
6 | CCN(CCCOc1ccc2c(Nc3cc(CC(=O)Nc4cccc(F)c4)[nH]n3)ncnc2c1)CCOP(=O)(O)O [Barasertib] | 1.15
7 | CC(C)(C)c1nc(-c2cccc(NS(=O)(=O)c3c(F)cccc3F)c2F)c(-c2ccnc(N)n2)s1 | 0.885
8 | O=C1/C(=C/c2ccc(O)c(Br)c2)CN(Cc2ccccc2)C/C1=C\c1ccc(O)c(Br)c1 | 0.985
9 | CN(c1ccccc1)c1ccc2c(c1)CCC[C@H]2CNc1cnccc1C(=O)O | 0.387
10 | CC1(C)Oc2cc(N3CCN(C(=O)OCc4ccccc4)CC3)c([N+](=O)[O-])cc2-c2c1cnn2-c1ccc(C(=O)O)cc1 [Lin28-let-7a antagonist 1] | 0.959
11 | CN1CCN(c2ccc(C(=O)Nc3ccc([C@@H]4C[C@H]4N)cc3)cc2)CC1 | 0.684
12 | CC(O)c1cc(C(=O)N[C@@H](C)Cn2ccc(-c3ccc(C#N)c(Cl)c3)n2)n[nH]1 (some centres undefined) [Darolutamide (ODM-201)] | 0.613
13 | CNCc1ccc(-c2[nH]c3cc(F)cc4c3c2CCNC4=O)cc1 [Rucaparib (Camsylate)] | 6.55 (active)
14 | Nc1nc(OCc2ccc(CNC(=O)C(F)(F)F)cc2)c2[nH]cnc2n1 [PIN1 inhibitor API-1] | 1.38
15 | Cc1csc(-c2nnc(Nc3ccc(Oc4ncccc4-c4ccnc(N)n4)cc3)c3ccccc23)c1 | 1.02
16 | COc1ccc(COc2cc3oc(=O)c4cc(C(C)O)ccc4c3cc2OC)cc1 (centres undefined) [Palomid 529 (P529)] | 0.578
17 | CO[C@H]1C[C@@H]2CC[C@@H](C)[C@@](O)(O2)C(=O)C(=O)N2CCCC[C@H]2C(=O)O[C@H]([C@H](C)C[C@@H]2CC[C@@H](OCCO)[C@H](OC)C2)CC(=O)[C@H](C)/C=C(\C)[C@@H](O)[C@@H](OC)C(=O)[C@H](C)C[C@H](C)/C=C/C=C/C=C/1C [Everolimus (RAD001)] | 0.669
18 | COc1nc(N)nc2c1ncn2[C@@H]1O[C@H](CO)[C@@H](O)[C@@H]1O [Nelarabine] | 1.15
19 | COc1cc(CCc2cc(NC(=O)c3ccc(N4CC(C)NC(C)C4)cc3)n[nH]2)cc(OC)c1 (centres undefined) | 0.745
20 | O=C(O)c1ccc(O)c2ncccc12 | 0.734

Row | Compound | PARP1 L713F-nLuc/akaLuc ratio
21 | CC(=O)O[C@H]1C(=O)[C@@]2(C)[C@H]([C@H](OC(=O)c3ccccc3)[C@]3(O)C[C@H](OC(=O)[C@H](O)[C@@H](NC(=O)c4ccccc4)c4ccccc4)C(C)=C1C3(C)C)[C@]1(OC(C)=O)CO[C@@H]1C[C@@H]2O [Paclitaxel] | 2.97 (active)
22 | O=C(O)CNC(=O)c1c(O)c2ccccc2n(OCC2CC2)c1=O [Desidustat] | 0.943
23 | O=C(Nc1nc2cccc(-c3ccc(CN4CCS(=O)(=O)CC4)cc3)n2n1)C1CC1 [Filgotinib] | 0.941
24 | Nc1cccc(Nc2ncc(-c3ccc(Cl)cc3)o2)c1 | 0.952
25 | N#Cc1c(O)c2c(-c3ccc(-c4ccccc4O)cc3)csc2[nH]c1=O | 0.692
26 | Cn1cccc1/C=C1\C(=O)NC(=O)c2ccccc21 | 3.34 (active)
27 | O=C(NOCCO)c1ccc2cncn2c1Nc1ccc(I)cc1F | 0.421
28 | O=C(NCCCc1ccccc1)c1cccc(-c2cc(O)c3ncccc3c2)c1 | 0.729
29 | O=C1CCc2c(ccc3ccccc23)O1 [Splitomicin] | 0.895
30 | CCS(=O)(=O)N1CCN(c2ccc(Nc3ncc(C(N)=O)c(NC4CC4)n3)cc2)CC1 [Cerdulatinib (hydrochloride)] | 1.06
31 | CC(=O)c1c(C)cc2cccc(O)c2c1O [Nepodin] | 0.91
32 | C[C@H](NC(=O)/C(C#N)=C/c1cccc(Br)n1)c1ccccc1 | 0.804
33 | COc1ccc(Cn2ccc3ccc(C(=O)NO)cc32)cc1 | 1.04
34 | C[C@H](Nc1cc(-c2cnn(C)c2)cc(Nc2cnccn2)n1)c1ccc(F)cc1 [Ilginatinib (maleate)] | 0.614
35 | Nc1ccc(S(=O)(=O)NCCc2ccccc2)cc1 | 0.888
36 | CCN(C(=O)c1ccccc1OC)c1cc2c(cc1N1CCNC[C@H]1C)n(C)c(=O)n2C | 0.597
37 | O=c1cc(-c2ccc(O[C@@H]3O[C@H](CO)[C@@H](O)[C@H](O)[C@H]3O)cc2)oc2cc(O)c([C@@H]3O[C@H](CO)[C@@H](O)[C@H](O)[C@H]3O[C@@H]3OC[C@H](O)[C@H](O)[C@H]3O)c(O)c12 [Vaccarin] | 0.723
38 | COC(=O)Nc1nc2cc(Sc3ccccc3)ccc2[nH]1 [Fenbendazole] | 2.66
39 | CC(C)Oc1ccc(-c2nn([C@@H](C)c3oc4ccc(F)cc4c(=O)c3-c3cccc(F)c3)c3ncnc(N)c23)cc1F [umbralisib (TGR-1202)] | 1.01
